{
  "source": "PubChem BioAssay AID1445",
  "about": "(SRMLSC, 2008)",
  "note": "In all, about 220,000 compounds went through this assay and about 910 (0.41%) were called active.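 How the source made its calls: active means primary inhibition above the hit cutoff, then over 50% inhibition at one or more dose response concentrations (cut at about 23% in these data, passing the limit was not always enough); inconclusive means conflicting primary data, or primary hits not chosen for dose response; inactive means low primary inhibition, or under 50% at every dose.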 Many of the other results were omitted from the sample, so actives are more common in it than they were. Potency and affinity values are given separately.",
  "data": [
    {"target": "Aminopeptidase N (Plasmodium falciparum (isolate 3D7)) (UniProt O96935)", "sequence (O96935 whole entry, looked up)": "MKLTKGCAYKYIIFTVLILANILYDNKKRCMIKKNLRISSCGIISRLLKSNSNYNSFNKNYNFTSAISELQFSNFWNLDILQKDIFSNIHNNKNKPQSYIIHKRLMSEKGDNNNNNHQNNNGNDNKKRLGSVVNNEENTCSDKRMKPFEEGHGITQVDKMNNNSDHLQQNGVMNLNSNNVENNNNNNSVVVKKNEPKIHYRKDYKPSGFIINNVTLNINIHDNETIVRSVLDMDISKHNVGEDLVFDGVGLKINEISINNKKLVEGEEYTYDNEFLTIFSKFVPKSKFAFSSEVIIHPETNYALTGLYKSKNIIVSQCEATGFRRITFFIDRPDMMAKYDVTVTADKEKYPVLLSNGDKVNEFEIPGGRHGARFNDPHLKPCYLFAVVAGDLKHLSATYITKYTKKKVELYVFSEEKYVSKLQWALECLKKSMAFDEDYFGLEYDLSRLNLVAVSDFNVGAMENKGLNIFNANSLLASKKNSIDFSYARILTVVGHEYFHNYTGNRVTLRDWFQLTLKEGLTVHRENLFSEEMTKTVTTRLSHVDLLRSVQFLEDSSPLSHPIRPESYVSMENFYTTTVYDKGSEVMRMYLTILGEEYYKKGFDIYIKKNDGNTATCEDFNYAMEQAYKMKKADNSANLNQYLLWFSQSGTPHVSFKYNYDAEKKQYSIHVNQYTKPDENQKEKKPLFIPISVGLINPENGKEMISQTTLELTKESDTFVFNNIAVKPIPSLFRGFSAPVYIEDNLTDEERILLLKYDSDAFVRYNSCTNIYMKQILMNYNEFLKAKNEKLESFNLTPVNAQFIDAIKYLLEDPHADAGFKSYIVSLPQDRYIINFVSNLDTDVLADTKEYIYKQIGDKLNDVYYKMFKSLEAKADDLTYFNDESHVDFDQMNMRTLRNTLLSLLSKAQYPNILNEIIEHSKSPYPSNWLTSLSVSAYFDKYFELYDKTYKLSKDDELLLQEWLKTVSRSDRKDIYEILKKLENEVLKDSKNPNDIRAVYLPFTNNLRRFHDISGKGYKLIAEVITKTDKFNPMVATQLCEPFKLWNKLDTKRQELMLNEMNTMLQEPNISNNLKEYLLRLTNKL", "assay": "P. falciparum M1AAP inhibitors, biochemical, fluorogenic H-Leu-NHMec substrate, 1536-well (AID 1445);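 further: plate controls were DMSO full reaction for no effect and no enzyme background for full effect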", "conditions": "recombinant M1AAP, H-Leu-NHMec fluorogenic kinetic assay; at 30 µM, stronger effect = higher value unless noted", "values": [
      {"smiles": "CS(=O)(=O)N1CCCC(C(=O)c2cccc(Cl)c2)C1", "note": "(centres undefined)", "inhibition": "-1.4% (inactive)"},
      {"smiles": "N#Cc1cc2c(nc1SCc1ccccc1)CCC2", "inhibition": "-3.56% (inactive)"},
      {"smiles": "CCCCCCCC[n+]1cccc2c3ccccc3ccc21", "inhibition": "29.8% (inactive)"},
      {"smiles": "O=C1CC(N(O)C2CC(=O)N(Cc3ccccc3)C2=O)C(=O)N1Cc1ccccc1", "note": "(centres undefined)", "inhibition": "6.83% (inactive)"},
      {"smiles": "O=c1c2ccccc2nc2n1CC/C2=C\\c1ccccc1[N+](=O)[O-]", "inhibition": "1.69% (inactive)"},
      {"smiles": "O=[N+]([O-])c1ccccc1/C=N/N1CCN(c2ccc(Cl)cc2)CC1", "inhibition": "1.05% (inactive)"},
      {"smiles": "CCCn1c(=N)c(C(=O)NCC2CCCO2)cc2c(=O)n3cccc(C)c3nc21", "note": "(centres undefined)", "inhibition": "7.23% (inactive)"},
      {"smiles": "CCOP(=O)(OCC)/C(C#N)=C/c1cc(OC)ccc1OC", "inhibition": "1.01% (inactive)"},
      {"smiles": "CCSc1nc2ccccc2n1CC(=O)N1CCOCC1", "inhibition": "8.83% (inactive)"},
      {"smiles": "CCCCCN(C(=O)NC(=O)Nc1ccccc1C)S(=O)(=O)c1ccccc1", "inhibition": "-0.93% (inactive)"},
      {"smiles": "Cc1ccc(-c2nnc(SCC(=O)Nc3ccc4c(c3)oc3ccccc34)n2C)c(Cl)c1", "inhibition": "3.17% (inactive)"},
      {"smiles": "COc1cc(/C=C/C(=O)NCCn2c(C)cc3ccccc32)cc(OC)c1OC", "inhibition": "8.36% (inactive)"},
      {"smiles": "Nc1cc(-c2cccc(F)c2)nn1S(=O)(=O)c1cccc2nsnc12", "inhibition": "6.59% (inactive)"},
      {"smiles": "O=C(O)c1cccc(-n2cccc2/C=C2\\SC(=O)N(Cc3ccccc3F)C2=O)c1", "inhibition": "15.3% (inactive)"},
      {"smiles": "COc1ccccc1N(C)S(=O)(=O)c1ccc(C(=O)OCC(=O)NCc2ccco2)cc1", "inhibition": "-0.82% (inactive)"},
      {"smiles": "O=c1sc(/C=N/Nc2ccccc2)c(Cl)n1Cc1ccccc1", "inhibition": "-3.08% (inactive)"},
      {"smiles": "CC(C)Cn1c(SCC(=O)N2CCN(C(=O)c3ccco3)CC2)nc2ccccc2c1=O", "inhibition": "7.56% (inactive)"},
      {"smiles": "COc1cccc2c1OC1(C)CC2NC(=O)N1Cc1ccccc1", "note": "(centres undefined)", "inhibition": "1.39% (inactive)"},
      {"smiles": "CN(CCNC(=O)CCCOc1cc(=O)n(C)c2ccccc12)Cc1ccccc1", "inhibition": "2.96% (inactive)"},
      {"smiles": "Oc1ccc(N=Nc2n[nH]c(-c3ccc(Cl)cc3)n2)cc1", "inhibition": "26.6% (active)"},
      {"smiles": "COC(=O)c1ccc(COc2ccc(/C=C(\\C#N)c3nc4ccccc4[nH]3)cc2OC)o1", "inhibition": "12.6% (inactive)"},
      {"smiles": "O=C1NCCN(Cc2cccc(Oc3ccccc3)c2)C1CC(=O)N1CCCCO1", "note": "(centres undefined)", "inhibition": "1.7% (inactive)"},
      {"smiles": "COc1cc(/C=C2/C(=N)N3C(c4ccccc4)=CSC3=NC2=O)ccc1OCC(=O)O", "inhibition": "8.04% (inactive)"},
      {"smiles": "CC(C(=O)Nc1ccc(N2CCOCC2)cc1)N1C(=O)c2ccccc2C1=O", "note": "(centres undefined)", "inhibition": "4.39% (inactive)"},
      {"smiles": "COc1cc(/C=C/C(=O)O)cc(S(=O)(=O)N2CCc3ccccc32)c1OC", "inhibition": "7.41% (inactive)"},
      {"smiles": "CCc1nnc(SCC(=O)N2CCCc3ccccc32)nc1CC", "inhibition": "0.48% (inactive)"},
      {"smiles": "Cn1c(SCC(=O)N2CCOCC2)nnc1-c1cccc(NC(=O)c2ccccc2)c1", "inhibition": "16.6% (inactive)"},
      {"smiles": "C/C(N)=C(/C#N)C(=O)COC(=O)Cc1coc2cc(C)ccc12", "inhibition": "4.44% (inactive)"},
      {"smiles": "CN(C)CCCNC(=O)c1ccc(Cl)c(S(=O)(=O)N(C)c2ccccc2)c1", "inhibition": "7.27% (inactive)"},
      {"smiles": "CCN1C(=O)S/C(=C/c2c(OCc3ccc(C(=O)O)cc3)ccc3ccccc23)C1=O", "inhibition": "9.62% (inactive)"},
      {"smiles": "Cc1ccc(Nc2nnc(SCC(=O)NC(Cc3c[nH]c4ccccc34)C(=O)O)s2)cc1", "note": "(centres undefined)", "inhibition": "22% (inactive)"},
      {"smiles": "CC(=O)c1ccc(OC(C)C)c(CSc2nc(O)cc(=O)[nH]2)c1", "inhibition": "36.7% (inactive)"},
      {"smiles": "CCOc1c(Br)cc(C(N)=O)cc1OC", "inhibition": "2.69% (inactive)"},
      {"smiles": "COc1ccccc1-c1c(NC(=O)c2ccco2)n(C)c2ccccc2c1=O", "inhibition": "5.76% (inactive)"},
      {"smiles": "CN(CC(=O)Nc1ccc(N2CCOCC2)cc1)C(=O)COc1ccccc1F", "inhibition": "0.51% (inactive)"},
      {"smiles": "O=C(Cc1ccc(Br)cc1)N/N=C/c1ccc(-c2cccc(C(=O)O)c2)o1", "inhibition": "14.3% (inactive)"},
      {"smiles": "O=C(NNC(=O)c1ccc2ccccc2c1O)c1ccccc1Cl", "inhibition": "25.2% (active)"},
      {"smiles": "Cc1ccc(NCc2nnc(SCC(=O)Nc3ncc(C)s3)n2CC2CCCO2)c(C)c1", "note": "(centres undefined)", "inhibition": "0.09% (inactive)"},
      {"smiles": "CCN(CC)CCOC(=O)c1ccc(N/C=C(/C#N)c2nc(-c3ccc(OC)cc3)cs2)cc1", "inhibition": "4.36% (inactive)"},
      {"smiles": "C=CCn1c(SCC(=O)NC23CC4CC(CC(C4)C2)C3)nc(O)cc1=O", "inhibition": "24.7% (active)"},
      {"smiles": "COc1ccc(OCCC(=O)OCC(=O)Nc2cccc(Br)c2)cc1", "inhibition": "2.82% (inactive)"},
      {"smiles": "OCCC1CN(Cc2nc(-c3ccccc3)cs2)CCN1CCc1ccccc1", "note": "(centres undefined)", "inhibition": "7.68% (inactive)"},
      {"smiles": "CCOC(=O)c1ccc(NC(=O)CSc2nc3ncccc3[nH]2)cc1", "inhibition": "15.1% (inactive)"},
      {"smiles": "O=C(NCc1ccccc1)c1ccc2c(c1)C(=O)N(Cc1ccncc1)C2=O", "inhibition": "-0.3% (inactive)"},
      {"smiles": "CCOc1cc(C2C(C(=O)OC(C)C)=C(C)NC3=C2C(=O)CCC3)cc([N+](=O)[O-])c1O", "note": "(centres undefined)", "inhibition": "21.4% (inactive)"},
      {"smiles": "COc1ccccc1CNC(=O)C(Cc1c[nH]c2ccccc12)NC(=O)OCc1ccccc1", "note": "(centres undefined)", "inhibition": "2.3% (inactive)"},
      {"smiles": "O=C(COC(=O)CCOc1ccccc1)NCc1ccco1", "inhibition": "12.3% (inactive)"},
      {"smiles": "Cc1cc(NS(=O)(=O)c2ccc(NC(=O)C(C(C)C)N3C(=O)c4ccccc4C3=O)cc2)nc(C)n1", "note": "(centres undefined)", "inhibition": "11.3% (inactive)"},
      {"smiles": "CCNc1c([N+](=O)[O-])c(=O)oc2ccccc12", "inhibition": "7.91% (inactive)"}
    ]}
  ]
}
